# In the library only some 2.8% were active in any assay of this set; here they are far more common.
# ERa coact pot: enhances coactivator binding to human estrogen receptor alpha; coactivator binding (% of control), % at 25.6 µM; 86,000 tested, 1.3% active; TR-FRET ERalpha-LBD/SRC-Cy5 coactivator binding, 2 h; 100 = basal binding, no effect; in the data active means activity above about 200%;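 further: binding measured in presence of low estradiol as agonist stimulus; 0% = peptide alone without receptor and 100% = receptor with peptide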
# Smad3 FoxH1 inh: inhibitors of human Smad3 transcription factor binding | P84022 | 88,000 tested, 0.29% active | AID 630 | TR-FRET Smad3/Dy647-FoxH1 peptide binding, europium anti-His | inhibition, % at 25 µM;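 active means compounds that reduce the energy-transfer binding signal between the protein and its labelled peptide by more than half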;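 further: 0% = Smad3 plus labelled peptide maximal FRET and 100% = peptide-only background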
# ERa SRC1 inh: ER-alpha (human) coactivator binding inhibition | 86,000 tested, 1.7% active | TR-FRET ER-alpha LBD / SRC-1 peptide, estradiol-bound | inhibition, % at 25.6 µM; in the data active means inhibition above about 50%;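 further: 0% = receptor plus peptide control and 100% = peptide only without receptor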
# MRP reversal: compounds reversing MRP-mediated drug resistance | differential viability (reversal), % at 10 µM | H69AR cells + 2 uM doxorubicin, CellTiter-Glo, 72 h | 85,000 tested, 0.04% active;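 active means viability drop by adding the cancer drug above about 55%, with treated viability meeting a 40% cutoff, limit read from the data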;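 further: viability without doxorubicin minus viability with 2 µM doxorubicin for each compound; larger differential means the compound sensitizes cells more to doxorubicin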
# MRP1 act: MRP-1 activation; viability increase, % at 10 µM; H69AR cells + doxorubicin, viability rescue, CellTiter-Glo; 140,000 tested, 0.61% active;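 active means viability gain under doxorubicin at or above a set limit, the compound median plus 3 SD, cut at about 4.7% in these data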;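 further: MRP-1 overexpressing cells given doxorubicin 25 µM after compound pretreatment; 18-22 h compound pretreatment then 72 h with doxorubicin before readout; 0% = doxorubicin-only wells and 100% = vehicle-treated cells without doxorubicin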
# ERb SRC1 inh: ER-beta (human) coactivator binding inhibition; Q92731; TR-FRET ER-beta LBD / SRC1-Cy5 peptide binding; receptor agonist-loaded with 1 µM estradiol; inhibition, % at 25.6 µM; 86,000 tested, 1.3% active; AID 633;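 active means compounds whose percent inhibition of the receptor-coactivator binding signal exceeds about 50% in the single-dose screen, limit read from the data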;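 further: 0% = receptor plus peptide wells without compound and 100% = peptide-only wells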
# Target sequence (Q92731 whole entry, looked up, the tested form may be a part): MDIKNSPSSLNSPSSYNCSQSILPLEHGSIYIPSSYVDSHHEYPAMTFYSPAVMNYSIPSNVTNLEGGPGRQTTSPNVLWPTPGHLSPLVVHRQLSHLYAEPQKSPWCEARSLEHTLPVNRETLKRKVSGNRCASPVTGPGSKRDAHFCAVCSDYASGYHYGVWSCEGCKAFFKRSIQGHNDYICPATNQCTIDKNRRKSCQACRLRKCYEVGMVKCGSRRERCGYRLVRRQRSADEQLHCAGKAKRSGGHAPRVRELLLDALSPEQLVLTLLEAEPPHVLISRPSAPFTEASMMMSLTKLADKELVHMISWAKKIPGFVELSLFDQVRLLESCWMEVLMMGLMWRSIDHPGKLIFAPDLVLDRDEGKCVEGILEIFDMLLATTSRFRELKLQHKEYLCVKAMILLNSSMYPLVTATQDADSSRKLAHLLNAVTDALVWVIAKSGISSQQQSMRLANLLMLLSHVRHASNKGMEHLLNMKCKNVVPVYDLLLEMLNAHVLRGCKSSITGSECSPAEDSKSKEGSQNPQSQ
# Active calls of the source: *; / = not tested or not shown; ! = a repeat was not active; [ ] = dose if it differs, or a comment.
SMILES,ERa coact pot,Smad3 FoxH1 inh,ERa SRC1 inh,MRP reversal,MRP1 act,ERb SRC1 inh
N#C/C(=C\c1ccc(F)cc1)c1n[nH]c(Cn2cncn2)n1,83.1,4.2,8.8,-21.7,-3.4,9.5
CN1CCN(c2ccc(Cl)cc2NC(=O)c2nn(-c3ccccc3)c(=O)c3ccccc23)CC1,242.1*[fluorescence artefact?],0.0,12.7,-0.1,-6.1,37.0
COc1cccc(-c2nc(-c3ccc(NC(=O)c4cccnc4)cc3)no2)c1,202.7*[fluorescence artefact?],7.4,-4.2,-10.4,-3.2,17.9
Cc1ccc(C(=O)N2CCC(C)CC2)cc1C,92.1,-15.2,10.8,2.4,-0.7,19.0
CC(C)(C)c1cc2c(O)c(c1)Cc1cc(C(C)(C)C)cc(c1O)Cc1cc(C(C)(C)C)cc(c1O)Cc1cc(C(C)(C)C)cc(c1O)Cc1cc(C(C)(C)C)cc(c1O)Cc1cc(C(C)(C)C)cc(c1O)Cc1cc(C(C)(C)C)cc(c1O)Cc1cc(C(C)(C)C)cc(c1O)C2,/,15.7,/,/,/,/
O=C(NCc1ccco1)c1cc(-c2cccs2)nc2ccccc12,/,/,/,/,-3.2,/
Cc1ccccc1NC(=O)CSc1nnc(-c2ccco2)c(-c2ccco2)n1,58.2,5.8,71.3*,-13.8,-2.7,72.1*
O=C(Nc1ccc(-c2noc(-c3cccs3)n2)cc1)c1cccnc1,363.5*,-0.3,-17.0,-18.3,-4.1,2.0
NCCSCc1ccccc1Cl,/,-0.3,/,/,/,/
Oc1ccc(Cc2nccc3cc(O)c(O)cc23)cc1O,/,89.0*,/,/,/,/
CC(C)Oc1ccc(CSC(=N)N)cc1,/,/,/,/,7.9*,/
Cc1c(N2C(=O)/C(=C/c3ccccc3)SC2=S)c(=O)n(-c2ccccc2)n1C,/,/,/,/,8.0*,/
Cc1ccc(/C=C2/SC(=S)N(CCC(=O)N3CCN(c4ccccc4)CC3)C2=O)cc1,/,/,/,/,3.5,/
c1ccc2c(CC3NCCN3)cccc2c1,/,-4.2,/,/,/,/
CN1c2cccc3cccc(c23)N(C)C1c1cccs1,/,/,/,/,-3.3,/
CC1=NNC(=S)NCCCN2CCN(CCCNC(=S)NN=C(C)C=NNC(=S)NCCCN3CCN(CCCNC(=S)NN=C1)CC3)CC2,/,19.4,/,/,/,/
O=C(COc1ccc(Cl)cc1)NCc1nnc(SCC(=O)NCc2ccc3c(c2)OCO3)o1,110.6,-2.5,11.2,8.1,5.8*,-16.8
O=C(COc1ccc(Cl)cc1)NCc1nnc(SCC(=O)N2CCCCC2)o1,108.1,-2.4,-6.5,8.0,0.7,-1.8
CCCCCCc1ccc(OCC(=O)OC)cc1OCC(=O)OC,79.0,10.8,-4.2,10.0,-0.2,-1.4
CC(Cc1ccccc1)N/C=C1\CC(=O)NC1=O (stereo not given),115.4,16.1,0.3,2.2,-1.9,-14.8
O=C(O)C(=Cc1ccc(-c2ccccc2)cc1)C(=O)O,/,7.8,/,/,/,/
Cc1ccc(NC2=CC(=O)CC(c3ccc(Cl)cc3)C2)cc1 (stereo not given),/,/,/,/,4.7*,/
C(=N\N1CCN(Cc2cccc3ccccc23)CC1)/c1cccnc1,/,/,/,/,-0.4,/
COC(=O)Cc1csc(N)n1,109.0,-14.9,-4.2,-10.7,-1.2,63.0*![fluorescence artefact?]
N#Cc1ccsc1NC(=O)COc1ccc(-c2nnco2)cc1,30.9,8.3,80.3*[fluorescence artefact?],5.6,-2.2,44.0
SMILES,ERa coact pot,Smad3 FoxH1 inh,ERa SRC1 inh,MRP reversal,MRP1 act,ERb SRC1 inh
CC(C)Cn1c2c(c(O)c(C(=O)Nc3ccc(F)cc3)c1=O)CCCC2,109.4,-4.5,-4.0,-8.9,6.3*,3.1
CC(=O)NC(Cc1ccccc1)C(=O)OCC(=O)c1ccc(F)cc1 (stereo not given),/,/,/,/,0.3,/
CC(C)(C)NC(NC(=O)Cc1ccccc1)C(Cl)(Cl)Cl (stereo not given),/,/,/,/,5.3*,/
Cc1cc(C)c2nc(SCC(=O)Nc3ccc(S(=O)(=O)N4CCCC4)cc3)c(C)cc2c1,108.7,6.7,0.0,-13.8,-0.1,0.0
COc1ccc(S(=O)(=O)N(C)c2ccc(C(=O)NCCC(C)C)cc2)cc1,115.7,68.8*,6.7,0.3,-3.3,0.8
CCC1=NN2C(=N)/C(=C\c3ccc(SCc4ccco4)o3)C(=O)N=C2S1,36.5,9.1,74.6*,-6.6,-0.5,74.9*
CCCCNc1nc(SC)nc2nc[nH]c12,/,8.2,/,/,/,/
COc1ccc(-c2noc(CCC(=O)N3CCN(c4cccc(C(F)(F)F)c4)CC3)n2)cc1,99.4,8.3,-11.2,-0.1,-4.7,50.6*
O=C(Cn1c(=O)oc2cc(S(=O)(=O)N3CCCC3)ccc21)NC1CCCc2ccccc21 (stereo not given),36.1,3.6,88.8*[fluorescence artefact?],5.2,-0.9,66.6*[fluorescence artefact?]
c1ccc2[nH]c(-c3ccnc4ccccc34)nc2c1,116.8,-6.2,-2.1,-5.9,-4.4,0.6
CC(C)CCn1c(=O)c2ccccc2n2c(COC(=O)c3ccc(S(=O)(=O)N(C)C)cc3)nnc12,149.2,13.2,-6.2,-15.3,/,2.5
COc1ccc2c3c(cccc13)NN=C2C,-3.1,32.3,98.4*[fluorescence artefact?],-4.1,/,99.3*[fluorescence artefact?]
CC1CC(C)(C)NCc2ccccc21 (stereo not given),105.7,1.8,2.3,2.6,-2.9,87.5*[fluorescence artefact?]
O=S1(=O)OC(c2ccc(O)cc2)(c2ccc(O)cc2)c2ccccc21,/,97.0*,/,/,/,/
N#C/C(=C\Nc1ccccn1)C(=O)C1CC1,/,-17.2,/,/,/,/
O=C(c1cc2sccc2n1Cc1ccccc1)N1CCCc2ccccc21,126.7,-3.1,-7.4,1.1,-1.5,-3.4
O=C(NCCc1ccc(Cl)cc1)c1nnc(Cc2ccc(Cl)cc2)o1,110.4,-1.3,-5.1,0.3,1.3,-8.2
COc1ccc(OC)c2[nH]c(=O)c(CCNC(=O)c3ccc(Br)o3)cc12,99.1,6.0,-1.1,-4.1,4.7*,-8.8
COc1ccc2[nH]c3c(c2c1)CCn1c-3nc2ccccc2c1=O,35.2,7.2,80.4*,-4.3,-2.3,40.3
Nc1nc(SCC(=O)O)[nH]c(=O)c1N,/,1.6,/,/,/,/
CCCC(=Nc1ccc(N)cc1)C1=C(O)C(C(=O)OC)C(C)(C)CC1=O (stereo not given),97.3,3.0,-2.5,-10.8,-2.4,65.5*[fluorescence artefact?]
Cc1cc(=O)oc2cc(OCC(=O)Nc3nnc(C(C)C)s3)ccc12,488.4*,-284.6,25.9,27.5,0.7,9.0
Cc1cccc2sc(NC(=O)C3CCCO3)nc12 (stereo not given),113.1,3.4,-8.6,6.9,-0.8,-6.8
COc1cccc(NC(=O)CSc2ncnc3c2oc2ccccc23)c1,372.8*[fluorescence artefact?],-1.5,64.2*[fluorescence artefact?],-3.0,-4.6,57.4*[fluorescence artefact?]
CC1CCN(S(=O)(=O)c2ccc(NC(=O)Cc3cccs3)cc2)CC1,56.7,-4.1,74.2*,11.3,-1.9,61.9*
SMILES,ERa coact pot,Smad3 FoxH1 inh,ERa SRC1 inh,MRP reversal,MRP1 act,ERb SRC1 inh
O=S1(=O)CCN(c2ccccc2CC(c2c[nH]c3ccccc23)c2c[nH]c3ccccc23)CC1,/,88.0*,/,/,/,/
CCN1CCc2nc(NC(=O)c3ccc4c(c3)OCCO4)sc2C1,93.6,-2.3,51.4*[fluorescence artefact?],5.6,-1.8,27.1
O=C(O)[C@@H]1[C@H](C(=O)Nc2cccc3cccnc23)[C@@H]2CC[C@H]1O2,/,98.3*,/,/,/,/
CC(SC1=NCCS1)C(=O)Nc1nnc(-c2ccc(Br)cc2)s1 (stereo not given),179.5,-5.7,-6.1,-26.5,5.8*,1.2
NC(N)=N/N=C(\c1ccccc1)c1ccc(O)cc1O,/,-2.8,/,/,/,/
Cc1ccc(S(=O)(=O)N2CCCCC2)cc1C(=O)Nc1ccc2cn[nH]c2c1,90.0,15.9,8.0,-8.3,-1.2,5.4

# Screens as filed in PubChem.
